The results in this text go back to PubChem BioAssay AID2733 (National Center for Advancing Translational Sciences (NCATS), 2010).

Records with an inconclusive call do not appear. Calls of active or inactive are those of the source. Calls come from the whole dose curve; as a rule, active = well fitted inhibition curve with a large enough effect; inconclusive = small, poorly fitted or top-dose-only effect; inactive = flat fitted curve, though single readings scatter.

The nature of the assay: High Content Assay for Compounds that inhibit the Assembly of the Perinucleolar Compartment: PC3M Cytotoxicity. As to conditions: PC3M cells, ATPLite luminescence viability, 24 h; series mostly up to 46.1 µM; activity change, negative = cytotoxicity: at the top concentration. From the text: High Content Assay for Compounds that inhibit the Assembly of the Perinucleolar Compartment
NIH Chemical Genomics Center [NCGC]
NIH Molecular Libraries Probe Centers Network [MLPCN]
Assay Submitter (PI): Sui Huang, Northwestern University, Feinberg School of Medicine, Cell and Molecular Biology, Chicago, Illinois.
The perinucleolar compartment (PNC) is a non-membrane-bound nuclear subdomain that is associated with but structurally distinct from the nucleolus. The PNC is a heritable trait, in which the number of PNCs per cell in daughter cells often mimics that of their mother cells. The PNC is heterogeneous in shape, is stable through interphase, disassembles during mitosis, and reassembles in early G1. The PNC is concentrated with newly synthesized RNA polymerase III (pol III) RNAs (MRP RNA, RNAse P H1 RNA, hY RNAs[hY1, 2, 5], Alu RNA, and SRP [7SL] RNA) and RNA binding proteins (nucleolin, PTB, CUG-BP, KSRP, Raver1, Raver2, and Rod).
Extensive in vitro studies have shown that the PNC is unique to tumor cells and preferentially forms in tumor cells derived from solid tissues. Examination of cancer cell lines from various origins and malignant capacities has shown that PNC prevalence correlates with the malignancy of tumors and has the potential to be developed as a pan-cancer prognostic marker.
Although the PNC is associated with a DNA locus and a handful of components have been identified, much remains to be investigated regarding the structure and function of the PNC and its mechanistic link to cancer. We have previously shown that PNC prevalence reduction is a valid strategy to identify compounds that can be used to study the structure and function of the PNC. It is necessary, however, to create a screening platform that is able to test a large number of compounds in an automated fashion. Here we report the development and robustness of an automated whole-cell phenotypic image-based screening assay that is capable of identifying such compounds.
We conducted a followup assay to measure the effect of the lead candidates on cell health by measuring ATP levels (ATPLite). The highly metastatic PC3M-GFP reporter cell line was used in this study.
1. Cells at a density of 75-90% confluency in T175 flasks were harvested using 7 ml TrypLE Express cell dissociation reagent. After dissociation (5 minutes room temperature incubation) 10 ml of complete media was added to the TrypLE/cell suspension. The liquid was transferred to a 50 ml Conical tube and cells were pelleted at 1000 RPM for 5 min. Supernatant was removed and cells were resuspended to a final density of 150-200 cells/ul in complete media.
2. Cells were plated in 5 ul volume (2000 cells/well) into 1536 well White solid bottom plates and allowed to recover and adhere at 37 C in a humidified 5% CO2 incubator for 4 hours.
3. After 4 hour incubation, compound libraries (23 nl of 12.5 uM in columns 5-48) were transferred to the plates in duplicate using a 1536 well pintool. Camptothecin positive control (59 uM final) was added to column 2 and 1:3 dilutions of camptothecin was added to column 3. DMSO negative controls were present in columns 1 and 4.
4. After a 24 hour incubation in the 37 C incubator, all wells were treated with 3 ul of ATPLite reagent using a multidrop combi dispenser (ThermoFisher). Bubbles that formed during dispensing were removed by spinning the plates for 1 minutre at 1500 RPM on a table top centrifuge.
5. Luminescencent signal was detected on a Viewlux CCD based imager (PerkinElmer) with a clear filter and a 30 second integration time.
The PC3M cell line stably expressing the PTB-GFP was provided by Sui Huang of Northwestern University. The media and cell culture reagents were purchased from Invitrogen (Carlsbad, CA), ATPLite came from PerkinElmer.
For orientation: Cellular ATP, detected with luciferase, serves as a proxy for viable cell number.
Regarding `O=C1C(=O)c2ccc(-c3ccccc3)cc2-c2ccccc21`, the Potency is 15.8 µM (active).

On to `CCN=c1scc(-c2ccccc2)n1/N=C/c1ccccn1`, for which the Potency is 10 µM (active).

Regarding `O=S(=O)(Nc1cc(Sc2cccc3cccnc23)c(O)c2ccccc12)c1ccc(F)cc1`, the Potency is 15.8 µM (active).

As to `O=C(N/N=C\c1ccc([N+](=O)[O-])s1)c1cncc(Br)c1`, the Potency was 25.1 µM (active).

Regarding `COC(=O)c1ccc(CSc2ccccc2C)o1`, the “activity change, negative = cytotoxicity” value is 11.2% (inactive).

On to `COc1ccc2nc3sc(C(=O)NCCCN4CCc5ccccc5C4)cc3cc2c1`, for which the Potency was 31.6 µM (active).

For `COc1ccc(-c2csc(NC(=O)c3ccc(OCC(=O)N4CCOCC4)c(OC)c3)n2)cc1`, the “activity change, negative = cytotoxicity” value was -19.6% (inactive).

As for `COc1ccc(-c2nc(NC(=O)c3n[nH]c(=O)c4ccccc34)sc2C)cc1`, the Potency was 7.08 µM (active).

Regarding `CCOC(=O)NC1(Nc2ccc(C)cc2)Oc2ccccc2O1`, the “activity change, negative = cytotoxicity” value was -5.34% (inactive).

With `O=C(NCc1ccco1)C1CCN(Cc2ccc(F)cc2)CC1`, the “activity change, negative = cytotoxicity” value is -8.55% (inactive).

As for `CCCSc1cc(N2CCN(C)CC2)nc(-c2ccc(OC)cc2)n1`, the “activity change, negative = cytotoxicity” value was -2.66% (inactive).

`O=[N+]([O-])c1cc(/C=N/Nc2nc3ccccc3[nH]2)c(O)cc1O`: the Potency is 7.94 µM (active).

With `CCCNC1=C(N(C(C)=O)c2cccc(F)c2)C(=O)c2ccccc2C1=O`, the Potency is 11.2 µM (active).

Turning to `CCc1ccc(S(=O)(=O)/N=C2/C=C(Sc3ncn[nH]3)C(=O)c3ccccc32)cc1`, the Potency is 35.5 µM (active).

Take `CC(=O)N(C)C1=C(N2CCOCC2)C(=O)c2ccccc2C1=O`: the Potency was 15.8 µM (active).

On to `COc1ccc(-c2cc(C#N)nc(N3CCN(C)CC3)n2)cc1`, for which the “activity change, negative = cytotoxicity” value is -4.37% (inactive).

`Nc1cccc(-c2nc3ccc(N)cc3s2)c1`: the Potency is 25.1 µM (active).

In the case of `O=C(N/N=C/c1c(O)ccc2ccccc12)c1cccc(C(F)(F)F)c1`, the Potency is 8.91 µM (active).

For the compound `COc1cc(C(=O)Oc2ccccc2/C=N/NC(=O)c2ccc(Cl)cc2)cc(OC)c1OC`, the Potency was 11.2 µM (active).

Turning to `CCCCN(C(=O)Nc1ccc(Cl)cc1)C1CCN(C(C)=O)CC1`, the “activity change, negative = cytotoxicity” value was -17.1% (inactive).

With `Cc1cc(SC(C)C(=O)Nc2ncc(Cl)cc2Cl)nc2ccccc12` (configuration not stated), the Potency was 11.2 µM (active).

With `O=C1C(=Cc2cccs2)C(=O)c2ccccc21`, the “activity change, negative = cytotoxicity” value was -11.4% (inactive).
